PP1 counter: blocks human PP1-alpha phosphatase, a PP5 counter-screen; P62136; purified PP1alpha, OMFP fluorescence; inhibition, % at 6.7 µM; 320,000 compounds, 0.9% hits; AID 2235;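 active means inhibition above the mean inhibition of all tested compounds plus 3 SD, computed separately for each screening campaign, cut at about 15% in these data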
MsrA inh: inhibits bovine methionine sulfoxide reductase A; purified bovine MsrA, absorbance read-out; inhibition, % at 15.5 µM; 360,000 compounds, 0.75% hits; AID 651718; in the data active means inhibition above about 4.5%
ZTA DNA inh: blocks Epstein-Barr virus ZTA, an EBNA-1 counter-screen. inhibition, % at 11 µM. AID 2234. 320,000 compounds, 0.15% hits. ZTA-DNA binding, fluorescence polarization. P03206; in the data active means inhibition above about 33%
EBNA-1 inhibitor: blocks EBNA-1 binding to DNA | EBNA-1 DNA binding, fluorescence polarization | inhibition, % at 14.8 µM | 300,000 compounds, 0.34% hits | AID 1950; in the data active means inhibition above about 28%
MsrA act: bovine methionine sulfoxide reductase A activation; AID 602163; 360,000 compounds, 0.3% hits; activation, % at 10.6 µM; purified bovine MsrA, absorbance read-out; in the data active means activation above about 7.5%
PP5 primary: blocks human protein phosphatase 5 activity; P53041; purified PP5c, OMFP substrate fluorescence; inhibition, % at 6.7 µM; 320,000 compounds, 0.18% hits; AID 1987;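 active means inhibition above the campaign's mean inhibition across all tested compounds plus 3 SD, cut at about 9.5% in these data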
Target sequence (P53041 whole entry, looked up): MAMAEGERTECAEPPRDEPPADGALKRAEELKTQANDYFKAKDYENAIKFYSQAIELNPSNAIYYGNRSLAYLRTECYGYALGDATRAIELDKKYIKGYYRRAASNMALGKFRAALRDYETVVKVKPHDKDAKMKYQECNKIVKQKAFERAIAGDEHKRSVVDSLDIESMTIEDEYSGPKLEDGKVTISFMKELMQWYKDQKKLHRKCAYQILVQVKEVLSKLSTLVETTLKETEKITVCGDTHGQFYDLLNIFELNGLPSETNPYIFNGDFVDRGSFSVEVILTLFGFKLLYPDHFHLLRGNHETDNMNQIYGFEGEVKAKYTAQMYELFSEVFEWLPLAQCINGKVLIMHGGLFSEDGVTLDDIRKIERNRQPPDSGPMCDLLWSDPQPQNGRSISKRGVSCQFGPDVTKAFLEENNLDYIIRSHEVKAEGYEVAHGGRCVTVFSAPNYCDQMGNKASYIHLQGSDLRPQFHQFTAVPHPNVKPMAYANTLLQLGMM
EBNA-1 inh conf: EBNA-1 (EBV) inhibition, confirmation; AID 2292; shares compounds with EBNA-1 inhibitor; Recombinant EBNA-1 DBD, Cy5-DNA fluorescence polarization; 830 compounds, 35% hits; inhibition, % at 14.8 µM;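 active means mean inhibition across replicates above a set limit taken from the earlier primary screen, cut at about 28% in these data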
ZTA counter trip: counter-screen for EBNA-1 inhibitors: Epstein-Barr virus ZTA inhibitors, triplicate; shares compounds with EBNA-1 inhibitor; Zta-ZRE DNA binding, Cy5 fluorescence polarization; inhibition, % at 11.1 µM; 830 tested, under 10 active; AID 2328;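 active means mean inhibition over triplicates above a set limit taken from the primary EBNA-1 screen, cut at about 37% in these data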;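 further: purified full length Zta protein with Cy5 labeled ZRE DNA probe; inhibitors lower polarization by freeing the labeled DNA probe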
Hits are given with their value; 0 = inactive; - = no result given. Sampled rows, rich in hits. Any-hit rate of the full collection: about 2.3%.

SMILES	PP1 counter	MsrA inh	ZTA DNA inh	EBNA-1 inhibitor	MsrA act	PP5 primary	EBNA-1 inh conf	ZTA counter trip
Cc1sc2nc(SCC(=O)NCc3ccco3)n(CCc3ccccc3)c(=O)c2c1C	0	0	0	30	0	0	0	0
COc1ccccc1CNC(=O)C1CCN(C(=O)N(C)C)CC1	0	0	0	78	0	0	0	0
COC(=O)C1=C(N)N(c2ccccc2C(F)(F)F)C2=C(C(=O)CCC2)C1c1ccc2c(c1)OCO2 (stereo unspecified)	0	0	0	31	0	0	0	0
O=C(O)c1cc2nccc(-c3ccc(F)cc3)n2n1	0	0	0	0	0	0	-	-
O=C(OCc1nnc(-c2ccccc2)o1)c1cc(Cl)ccc1[N+](=O)[O-]	0	0	0	0	0	0	-	-
CC1CCCN(c2nc3nonc3nc2N2CCCC(C)C2)C1 (stereo unspecified)	0	4.6	0	0	0	0	-	-
Cc1ccc(C(=O)N/C(=C\c2ccc3c(c2)OCO3)C(=O)Nc2ccc(C(=O)O)cc2)cc1	0	4.6	0	0	0	0	-	-
COC(=O)c1ccc(NC(=O)Cn2nc(-c3ccncc3)nc2SCC(=O)Nc2nccs2)cc1	0	0	0	52	0	0	35	0
CN(C)c1ccc(/C=C(/NC(=O)c2ccccc2)C(=O)NCCN2CCOCC2)cc1	0	4.6	0	0	0	0	-	-
O=C(NNC(=S)Nc1ccccc1)c1ccncc1	0	0	0	0	0	0	-	-
COc1ccccc1NC(=O)CSc1nc2c(sc3ccccc32)c(=O)n1CCN(C)C	0	0	0	0	0	0	-	-
Cc1[nH]n(-c2ccccc2)c(=O)c1/C=N/Nc1nncc(-c2ccccc2)n1	17	0	0	0	0	0	-	-
COCCCNC(=O)[C@@H](Cc1ccccc1)NC(=O)[C@H]1O[C@@H](n2ccc(=O)[nH]c2=O)[C@H](O)[C@@H]1O	-	0	-	-	-	-	-	-
O=C(NCc1ccccc1)[C@H]1CCCN1C(=O)[C@H]1CCCN1C(=O)c1ccc(F)c(F)c1	-	0	-	-	-	-	-	-
CC(C)(C)c1nc(SCC(=O)Nc2ccc3c(c2)OCCO3)c2ccccc2n1	0	0	0	46	0	0	0	0
Nc1[nH]c(C(=O)c2ccc(Br)cc2)c(-c2ccccc2Cl)c1C(=O)NCCc1c[nH]c2ccccc12	-	0	-	-	-	-	-	-
O=C(NCC1CCCO1)C(=O)NCC1CCCN1S(=O)(=O)c1ccccc1 (stereo unspecified)	0	0	0	0	0	0	-	-
CCOC(=O)c1cc2ccc(OC)cc2oc1=O	0	4.6	0	0	0	0	-	-
O=C(Nc1cccc(NC(=O)c2cccs2)c1)c1ccc(Br)cc1	0	0	0	70	0	0	75	0
C=CCN(CC=C)S(=O)(=O)c1ccc(NC(=S)NC(=O)C2CC2)cc1	0	0	0	0	0	0	-	-
O=C1N/C(=C\c2ccccc2)C(O)=C1C=NCc1ccccc1	0	0	0	33	0	0	0	0
O=C(c1ccccc1F)N1CCN(S(=O)(=O)c2ccc(S(=O)(=O)N3CCCCCC3)cc2)CC1	0	0	0	31	0	0	33	0
Cc1cc2cc(C(c3nnnn3Cc3ccco3)N3CCc4ccccc4C3)c(=O)[nH]c2cc1C (stereo unspecified)	15.3	0	0	0	0	0	-	-
C=CCn1c(SCC(=O)NC(=O)NCc2ccco2)nc2sc(CC)cc2c1=O	0	0	0	28	0	0	0	0
CCCCOc1cccc(C2C(C(=O)c3ccc(C)o3)=C(O)C(=O)N2c2nnc(C)s2)c1 (stereo unspecified)	-	0	-	-	0	-	-	-
SMILES	PP1 counter	MsrA inh	ZTA DNA inh	EBNA-1 inhibitor	MsrA act	PP5 primary	EBNA-1 inh conf	ZTA counter trip
CCOC(=O)CCCN1CC(O)=C(c2nc(-c3ccc(Cl)cc3)cs2)C1=N	16.8	0	0	0	0	0	-	-
O=C(CSc1nnc(-c2ccc(O)cc2)o1)Nc1ccc2c(c1)OCCO2	0	0	0	34	0	0	0	0
COc1ccccc1N(Cc1ccccc1)S(=O)(=O)c1cccc(C(=O)Nc2ccc(C)cn2)c1	0	0	0	0	0	0	-	-
Cc1c(O)c(CN2CCCC2)cc2c3c(c(=O)oc12)CCC3	0	0	0	0	0	0	-	-
CCOC(=O)N1CCN(S(=O)(=O)c2ccc(C(=O)Nc3nnc(C)o3)cc2)CC1	0	0	0	0	0	0	-	-
Cc1ccc2c(c1)C(=O)C(=O)N2CCCOc1ccccc1C	15	0	0	0	0	0	-	-
COc1ccc(N2CC(O)=C(c3nc4ccccc4s3)C2=N)cc1	0	0	0	53	0	0	77	0
O=C(Nc1nnc(C2=COCCO2)o1)c1ccc(Cl)cc1	0	0	0	0	0	0	-	-
COC(=O)C1=C(CSc2nc3ccccc3s2)NC(=O)NC1c1ccc(F)cc1 (stereo unspecified)	0	0	0	42	0	0	0	0
CCOC(=O)/C=C(\C)Sc1cc(=O)oc2ccccc12	0	0	0	0	0	0	-	-
COc1cccc2c(=O)n(CC(=O)N3CCc4ccccc43)ccc12	0	0	0	0	0	0	-	-
COC(=O)C1=C(C)N(Cc2cccc(C(F)(F)F)c2)C(=NCc2ccc(OC)cc2)NC1c1cccc(F)c1 (stereo unspecified)	-	0	-	-	-	-	-	-
COc1cccc(/C=N/NC(=O)c2ccc(CN3c4cccc5cccc(c45)S3(=O)=O)cc2)c1	0	0	0	30	0	0	0	0
CCOC(=O)/C=c1\s/c(=C\c2ccc(C(F)(F)F)cc2)c(=O)n1CC(=O)NCc1ccco1	0	0	0	0	0	0	-	-
CCOC(=O)/C=C/c1ccc2c(c1)S(=O)(=O)N(Cc1ccc(OC)cc1)[C@H]2CC(=O)OCC	0	0	0	0	0	0	-	-
COc1ccccc1C(=O)Nc1nc2ccccc2s1	0	0	0	31	0	0	0	0
CC=Cc1cc(OC)c2c(c1)C(C)C(c1ccc(O)c(OC)c1)O2 (stereo unspecified)	-	0	-	-	0	-	-	-
COc1ccc(/C=N/Nc2cc(C)nc(N3CCOCC3)n2)cc1	0	0	0	0	0	0	-	-
COc1ccc(/C=C/C(=O)OCC(=O)Nc2nnc(-c3ccccc3)o2)c(OC)c1	-	0	-	-	0	-	-	-
CCC1=NN2C(=N)/C(=C\c3cccn3-c3c(C)cccc3C)C(=O)N=C2S1	0	0	0	0	0	0	-	-
Cc1ccc(C(=O)C2=C(O)C(=O)N(Cc3ccco3)C2c2cccc(Br)c2)o1 (stereo unspecified)	22	0	0	0	0	0	-	-
CCN(CC(=O)NCc1ccc(F)cc1)C(=O)C1CCN(S(=O)(=O)c2ccc(C(C)C)cc2)CC1	-	0	-	-	0	-	-	-
COc1ccc(C(=O)Nc2cccc(-c3cc4ccccc4oc3=O)c2)cc1[N+](=O)[O-]	16	0	0	0	0	0	-	-
O=C(Cc1ccccc1)N/N=C/c1cc(Br)cc(Br)c1O	0	0	0	0	0	0	-	-
